Laboratory results as given in PubChem BioAssay (NCI).
The panel holds about 79,000 compounds, 15% with a hit somewhere; the sample as a whole holds those more often. Active and inactive are the calls of the source. Rule as the data show it: active = growth inhibition above about 70%; inactive = the rest.

Experiments:
[1] = NCI Yeast Anticancer Drug Screen. Data for the rad52 strain (AID 147);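 also: 0% = growth of vehicle-treated control cultures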; settings: S. cerevisiae rad52 mutant growth inhibition, hits give high values
In short: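 The repair-mutant yeast strain was incubated with compounds, then growth was read and inhibition derived relative to vehicle.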

[2] = NCI Yeast Anticancer Drug Screen. Data for the wt1 strain (AID 149);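 also: 0% = growth of vehicle-treated wt1 cultures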; settings: S. cerevisiae wt1 strain (SPY 50644) growth inhibition, hits give high values
In short: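 The wt1 strain was treated with compounds, and growth was compared with vehicle-treated cultures to give inhibition.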

[3] = NCI Yeast Anticancer Drug Screen. Data for the rad50EPP+ strain (AID 151);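 also: 0% = growth of vehicle-treated control cultures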; settings: S. cerevisiae rad50 mutant strain, hits give high values
In short: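 Vehicle-normalised growth inhibition; rad50EPP+ yeast strain, altered in DNA damage repair, compound-treated.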

[4] = NCI Yeast Anticancer Drug Screen. Data for the rad50 strain (AID 155);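 also: 0% = growth of vehicle-only cultures of the same strain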; settings: S. cerevisiae rad50 strain growth inhibition, hits give high values
In short: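 Cells are treated with compound, grown, and their growth is then scored against vehicle-only cultures of the same repair-deficient yeast strain.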

[5] = NCI Yeast Anticancer Drug Screen. Data for the mec2-1 strain (AID 157); settings: S. cerevisiae mec2-1 strain, hits give high values
In short: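 Mutant yeast (mec2-1) grown with compound; growth inhibition relative to vehicle control reported.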

[6] = NCI Yeast Anticancer Drug Screen. Data for the rad14 strain (AID 159);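 also: 0% = growth of vehicle-treated control cultures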; settings: S. cerevisiae rad14 strain growth inhibition, hits give high values
In short: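 Readout: yeast growth inhibition, referenced to vehicle-only cultures. Strain bears a defined alteration in DNA damage repair.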

[7] = NCI Yeast Anticancer Drug Screen. Data for the sgs1 mgt1 strain (AID 161);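 also: 0% = growth of cultures given vehicle only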; settings: S. cerevisiae sgs1 mgt1 strain, hits give high values
In short: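 This yeast growth screen uses a strain with defined DNA-repair lesions; compound-treated growth is compared with vehicle-treated growth.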

[8] = NCI Yeast Anticancer Drug Screen. Data for the CLN2oe strain (AID 163);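 also: 0% = growth of vehicle-only control cultures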; settings: S. cerevisiae CLN2oe strain, hits give high values
In short: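 Compounds are applied to yeast harbouring a defined cell-cycle control change; reduced growth compared with vehicle-treated controls gives the value.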

[9] = NCI Yeast Anticancer Drug Screen. Data for the bub3 strain (AID 167); settings: S. cerevisiae bub3 mutant strain, hits give high values
In short: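 Part of a panel of yeast mutants defective in DNA damage repair or cell cycle regulation. Each strain is grown with compound, and inhibition is calculated relative to solvent-treated cultures.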

[10] = NCI Yeast Anticancer Drug Screen. Data for the wt2 strain (AID 169);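 also: 0% = growth of vehicle-treated yeast cultures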; settings: S. cerevisiae wt2 strain growth inhibition, hits give high values
In short: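 Against vehicle-treated controls, the growth of yeast exposed to each compound was compared, and the inhibition was recorded.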

[11] = NCI Yeast Anticancer Drug Screen. Data for the mlh1 strain (AID 171);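 also: 0% = growth of vehicle-treated control cultures of the same strain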; settings: S. cerevisiae mlh1 strain growth inhibition, hits give high values
In short: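 Measured: yeast growth. Reference: vehicle-treated controls. Organism: strain with a defined alteration affecting DNA damage repair or cell cycle control, treated with compound.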

[12] = NCI Yeast Anticancer Drug Screen. Data for the sgs1 strain (AID 173);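 also: 0% = growth of vehicle-only control cultures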; settings: S. cerevisiae sgs1 mutant, hits give high values
In short: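 Each compound was added to cultures of the altered yeast strain. Growth was recorded, and inhibition was derived by comparison with vehicle controls.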

[13] = NCI Yeast Anticancer Drug Screen. Data for the mlh1 rad18 strain (AID 175); settings: S. cerevisiae mlh1 rad18 strain growth inhibition, hits give high values
In short: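 Genetically defined yeast (DNA repair-deficient) exposed to compounds; growth inhibition determined relative to vehicle.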

[14] = NCI Yeast Anticancer Drug Screen. Data for the rad18 strain (AID 177); settings: S. cerevisiae rad18 mutant growth inhibition, hits give high values
In short: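 Vehicle-treated cultures served as the baseline for scoring compound-induced growth inhibition in DNA-repair-mutant yeast.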

[15] = at 5.0 µM (retest, dose inferred, filed as 0.5)
[16] = at 50.0 µM (retest, dose inferred, filed as 5.0)

Measured: growth inhibition

CCNc1ccc2c(c1)C(=O)N(OS(C)(=O)=O)C2=O
inactive: [1]; at 1.2 µM 1% | [1]; at 3.7 µM 1% | [1]; at 11.0 µM 5% | [1]; at 33.0 µM 23% | [2]; at 1.2 µM 1% | [2]; at 3.7 µM 5% | [2]; at 11.0 µM 4% | [2]; at 33.0 µM 10% | [2]; at 100.0 µM 31% | [3]; at 1.2 µM 7% | [3]; at 3.7 µM 6% | [3]; at 11.0 µM 7% | [3]; at 33.0 µM 11% | [3]; at 100.0 µM 27% | [4]; at 1.2 µM 2% | [4]; at 3.7 µM 2% | [4]; [15] 4% | [4]; at 11.0 µM 8% | [4]; at 33.0 µM 18% | [4]; [16] 18% | [5]; at 1.2 µM 6% | [5]; at 3.7 µM 10% | [5]; [15] 4% | [5]; at 11.0 µM 14% | [5]; at 33.0 µM 21% | [5]; [16] 23% | [5]; at 50.0 µM 61% | [5]; at 100.0 µM 7% | [6]; at 1.2 µM 3% | [6]; at 3.7 µM 0% | [6]; at 11.0 µM 3% | [6]; at 33.0 µM 16% | [6]; at 100.0 µM 34% | [7]; [15] 3% | [7]; [16] 12% | [8]; at 1.2 µM 5% | [8]; at 3.7 µM -6% | [8]; at 11.0 µM 4% | [8]; at 33.0 µM 15% | [8]; at 100.0 µM 40% | [9]; at 1.2 µM -2% | [9]; at 3.7 µM -2% | [9]; [15] -1% | [9]; at 11.0 µM 0% | [9]; at 33.0 µM 8% | [9]; [16] 12% | [9]; at 50.0 µM 24.5% | [9]; at 100.0 µM 26% | [10]; at 1.2 µM 0% | [10]; at 3.7 µM 1% | [10]; at 11.0 µM 1% | [10]; at 33.0 µM 6% | [10]; at 100.0 µM 41% | [11]; at 1.2 µM 3% | [11]; at 3.7 µM 3% | [11]; at 11.0 µM 5% | [11]; at 33.0 µM 12% | [11]; at 100.0 µM 42% | [12]; at 1.2 µM 2% | [12]; at 3.7 µM 3% | [12]; at 11.0 µM 6% | [12]; at 33.0 µM 15% | [12]; at 100.0 µM 62% | [13]; [15] -3% | [13]; [16] 23% | [14]; at 1.2 µM 4% | [14]; at 3.7 µM 2% | [14]; at 11.0 µM 3% | [14]; at 33.0 µM 14%
active: [1]; at 100.0 µM 79% | [4]; at 50.0 µM 96.8% | [4]; at 100.0 µM 88% | [7]; at 50.0 µM 85.6% | [13]; at 50.0 µM 97% | [14]; at 100.0 µM 73%
